The list is not random: actives were taken first. Their share in the collection is about 2.9%.
IDH1 R132H inh – human IDH1 R132H inhibition; O75874; IDH1-R132H enzyme, NADPH consumption, diaphorase/resazurin fluorescence; Potency, µM (highest dose often 76.6 µM), most hits filed as inhibitors; 390,000 tested, 0.093% active; AID 602179; note: nearly all actives have a fitted effect of over 65% in size
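IDH1-R132H (0.5 ug/mL dispensed) in pH 7.5 Tris buffer was preincubated 30 min with compound, then given a substrate mix of 0.016 mM NADPH and 2 mM alpha-KG for 80 min at room temperature; remaining NADPH was read by diaphorase/resazurin fluorescence.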
D3 ag – activates the human D3 dopamine receptor. D3R DiscoveRx beta-arrestin cells, luminescence, 90 min. max activation, %. P35462. AID 652048. 410,000 tested, 0.58% active; in the data active = max activation above about 30%
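Agonist mode: compounds and dopamine controls were applied to plated cells for 90 min at 37 degrees C after an overnight attachment at 1500 cells/well. Luminescent read-out followed 30 - 60 minutes at room temperature with DiscoveRx detection reagent.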
B2AR arrestin – agonists driving beta-arrestin recruitment to human beta2-adrenergic receptor. Potency, µM (top dose mostly 46.1 µM), hits mostly activators. beta-arrestin recruitment to beta2AR, cell-based reporter. 330,000 tested, 0.02% active; note: nearly all actives have a fitted effect of over 65% in size
Target sequence (P07550 whole entry, looked up): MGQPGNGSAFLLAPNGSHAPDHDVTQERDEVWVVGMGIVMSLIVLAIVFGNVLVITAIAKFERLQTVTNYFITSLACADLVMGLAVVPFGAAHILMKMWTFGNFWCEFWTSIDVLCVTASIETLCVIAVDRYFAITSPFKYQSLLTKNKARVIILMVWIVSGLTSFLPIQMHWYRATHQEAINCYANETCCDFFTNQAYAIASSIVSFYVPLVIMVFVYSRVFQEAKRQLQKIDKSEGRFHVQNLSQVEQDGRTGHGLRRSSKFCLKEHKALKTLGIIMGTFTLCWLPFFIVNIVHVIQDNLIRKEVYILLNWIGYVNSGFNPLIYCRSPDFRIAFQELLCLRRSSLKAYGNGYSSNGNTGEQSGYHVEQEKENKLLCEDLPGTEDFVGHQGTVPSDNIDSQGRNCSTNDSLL
D3 antag – D3 dopamine receptor (human) antagonism | max response, negative = inhibition, % | AID 652054 | D3R cells, DiscoveRx beta-arrestin luminescence, antagonist mode; stronger effect = lower value | 360,000 tested, 2.5% active; in the data active = max response below about -50%; inconclusive = no clear call, values can overlap the other calls
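Cells plated overnight at 1500 cells/well, then exposed to library compounds with dopamine controls for 90 minutes at 37 degrees C. DiscoveRx reagent added for 30–60 minutes at room temperature; luminescence read, quantitative HTS format.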
a7 integrin act – activators of alpha7 integrin expression for muscular dystrophy | 350,000 tested, 0.064% active | AID 624291 | Potency, µM (titrated, usually from 38.3 µM), usual class: activators | alpha7betagal myoblasts, beta-gal FDG fluorescence, 48 h; note: nearly all actives have a fitted effect of over 60% in size
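alpha7betagal+/- myoblasts (passage 13, 250/well) treated 48 h at 37C with compounds at 1:260 dilution of DMSO stock. Lysed, then beta-galactosidase activity read as FDG fluorescence (ex 480/em 540) after 30 min, with pre-read for autofluorescence.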
Of the large screens only hits and unclear results are named; the others gave an inactive call. Unless noted, calls come from the whole dose curve; as a rule, active = well fitted curve in the direction sought with a large enough effect; inconclusive = small, poorly fitted or top-dose-only effect, or another doubt; inactive = no such curve, though single readings can be large; an effect the other way counts as inactive or inconclusive.

O=C(c1ccccc1)N1CCN(CC2CC=CCC2)CC1 (configuration not stated)	D3 antag -60.2
Cc1c(Cl)sn(-c2ccc(Cl)cc2)c1=O	D3 antag -52
COc1ccc(C(C(=O)NC2CCCCC2)N(C(=O)c2ccco2)c2ccccc2OC)cc1 (configuration not stated)	none
CCN(Cc1ccccc1)S(=O)(=O)c1ccc(C(=O)Nc2nnc(-c3ccccc3OC)o2)cc1	D3 antag -86
COc1ccccc1N1CCN(CCC(=O)Nc2ccc3c(c2)OCO3)CC1	D3 antag -89.6
COCCCn1c(SCc2nnc(-c3ccc(OC)c(OC)c3)o2)nc2ccccc2c1=O	none
CCCCNC(=O)C1CCCN(S(=O)(=O)CCC)C1 (configuration not stated)	none (no result: B2AR arrestin, D3 antag, a7 integrin act)
CCc1ccccc1NC(=S)NC1CC2CCC(C1)N2Cc1ccc(F)cc1 (configuration not stated)	D3 antag -90
Cc1cccnc1C(NC(=O)C1CCN(Cc2ccccc2)CC1)c1ccc(F)cc1 (configuration not stated)	D3 antag -55 (no result: IDH1 R132H inh, B2AR arrestin, a7 integrin act)
Cc1ccccc1NC(=S)NC(NC(=O)COc1ccccc1)C(Cl)(Cl)Cl (configuration not stated)	none
Cc1nc2c(-c3ccccc3)c(C)[nH]n2c(=O)c1Cc1ccc(Br)cc1	none (no result: B2AR arrestin, D3 antag, a7 integrin act)
Cc1ccc(Cl)cc1-n1ncc2c(Nc3cccc(C)c3C)ncnc21	none (no result: B2AR arrestin, D3 antag, a7 integrin act)
C[C@]12CC[C@@H]3c4ccc(O)cc4C[C@@H](CCCCCCCCCS(=O)CCCC(F)(F)C(F)(F)F)[C@H]3[C@@H]1CC[C@@H]2O (some centres not stated)	none (no result: IDH1 R132H inh, B2AR arrestin, D3 antag, a7 integrin act)
Cc1cc(C)n(-c2nc(Nc3ccccc3C)nc(-n3nc(C)cc3C)n2)n1	none (no result: IDH1 R132H inh, D3 ag, D3 antag, a7 integrin act)
COc1cccc(-c2nn(C)c3sc(C(=O)NCCCN(C)Cc4ccccc4)cc23)c1	D3 antag -53
Cc1cc(-c2ccc(F)cc2)nc2cc(C(N)=O)nn12	D3 antag -75.9
O=C(Nc1nnc(SCc2ccc(F)cc2)s1)c1ccccn1	D3 antag -66
Clc1ccc(OCCCN2CCc3ccccc3C2)c(Br)c1	D3 antag -105.2
O=C(OCc1nnc(-c2ccccc2)o1)c1ccc(CO)cc1	D3 antag -51.4
O=C(NC1CCN(C(=O)Nc2cccc(Cl)c2)CC1)C1CCCCC1	none
Brc1ccc(CNCCCSc2ncccn2)cc1	D3 antag -77.1
NC[C@H]1O[C@H](O[C@H]2[C@H](O)[C@@H](O[C@H]3O[C@H](CO)[C@@H](O)[C@H](N)[C@H]3O)[C@H](N)C[C@@H]2N)[C@H](O)[C@@H](O)[C@@H]1O	none (no result: IDH1 R132H inh, B2AR arrestin, D3 antag, a7 integrin act)
Cc1noc(NS(=O)(=O)c2ccc(NC(=O)C(Cl)(Cl)Cl)cc2)c1C	none
O=C(c1ccco1)[C@@H]1[C@@H]2C(=O)N(c3ccc(Br)cc3)C(=O)[C@@H]2C2c3ccccc3C=CN21 (some centres not stated)	D3 antag -57
CNC(=O)/C(=C\c1cccc(Oc2ccccc2)c1)NC(=O)c1ccccc1	a7 integrin act 11µM
CC(C)OCCCN(C)C1CCN(S(=O)(=O)c2csc(C(N)=O)c2)CC1	none
CC(C)(C)c1ccc(OCC(O)CN2CCN(C(=O)c3ccccc3)CC2)cc1 (configuration not stated)	none
COc1ccc([N+](=O)[O-])cc1NC(=O)Cc1ccccc1Cl	none
C=CCC(CC=C)(CNC(=O)C(=O)Nc1ccc(Br)cc1)c1ccc(OC)c(OC)c1	none (no result: B2AR arrestin, D3 antag, a7 integrin act)
O=C(c1ccncc1)c1ccc(NC(=O)c2cccs2)cc1	none
O=C(Cn1nc2ccccc2n1)N/N=C/c1cc([N+](=O)[O-])ccc1O	D3 antag -65
CCOC(=O)C1=CN(Cc2cccc(F)c2)S(=O)(=O)N(C)C1c1ccccc1 (configuration not stated)	D3 antag inconclusive
O=C(O)c1ccc(Cl)c(S(=O)(=O)NCC2CCCO2)c1 (configuration not stated)	D3 antag -54, a7 integrin act inconclusive
COc1ccc(CNCCCSc2ncccn2)c(OC)c1	none
COC1=CC(=O)C=C(OC)C1(O)CC(C)=O	D3 antag -56 (no result: B2AR arrestin)
CC(C)OCCCN(C)C1CCN(S(=O)(=O)c2ccc(-c3cc(C(F)(F)F)no3)s2)CC1	D3 antag -84.2
CS(=O)(=O)c1ccc2nc(NC(=O)CCN3C(=O)c4ccccc4C3=O)sc2c1	none
COc1ccc(C)cc1NC(=O)c1ccc2c(SCC(=O)O)c3c(nc2c1)CCCC3	none
Cc1ccc(CNn2cnnc2SCc2ccc(F)cc2)cc1	none
O=S(=O)(c1ccc(NC(=S)N/N=C/c2ccc(N3CCOCC3)cc2)cc1)N1CCOCC1	none
COCc1cc(C)nc(N2CCNCC2)c1C#N	D3 antag -56
O=C(CN1CCC(C(=O)c2ccc(F)cc2)CC1)Nc1ccccc1	D3 antag -81
Cc1cccc(C)c1NC(=O)C(=O)NCCCN1CCOCC1	none
COc1cc(C(=O)N2CCN(C/C=C/c3ccccc3)CC2)cc(OC)c1OC	D3 ag 33.2
Cc1cc2cc3c(=O)[nH]c(=O)nc-3n(CC(O)C(O)C(O)CO)c2cc1C (configuration not stated)	none (no result: B2AR arrestin)
CCC(=O)c1ccccc1OCCN1CCN(Cc2ccccc2)CC1	D3 antag -83.5
CCN(CC)c1ccc(NC(=O)c2cnn3c(C(F)F)cc(-c4ccccc4)nc23)cc1	none (no result: B2AR arrestin, D3 antag, a7 integrin act)
N#C/C(=C\c1ccc(O)c(O)c1)C(=O)NCCCc1ccccc1	D3 antag -80 (no result: a7 integrin act)
Cc1ccc(S(=O)(=O)N2CCC(c3nnc(SCCN4CCCC4)n3C)CC2)cc1	none
COc1ccc(/C=C(\C#N)C(=O)NCCc2ccccc2)cc1OCc1ccccc1	none
O=C(OCc1ccccc1)c1cccc(-c2nnc(-c3ccccc3)o2)c1	D3 ag 37.9
Cc1cccc(N2CCN(Cc3cc(=O)oc4cc(C)ccc34)CC2C)c1 (configuration not stated)	none (no result: B2AR arrestin, D3 antag, a7 integrin act)
CCOC(=O)c1ccc(N2CCN(c3cccc(Cl)c3)CC2)c(NC(=O)Nc2ccc(Cl)cc2)c1	none (no result: B2AR arrestin, D3 antag, a7 integrin act)
COC(=O)c1c(-c2ccc(OC)cc2)oc2ccc(-c3ccc(OC)nc3)cc12	D3 ag 40.2
COc1cccc(C=Nc2ccccc2C(=O)Nc2nccs2)c1OC	D3 antag -74
O=c1c2ccccc2[nH]c(=S)n1CCCN1CCC(Cc2ccccc2)CC1	D3 antag -90.1
CCOC(=O)c1c(NC(=O)CSc2cn(CCNC(=O)c3ccccc3OC)c3ccccc23)sc2c1CCCC2	none (no result: B2AR arrestin, D3 antag, a7 integrin act)
Cc1cccc(C)c1Nc1ncnc(N)c1[N+](=O)[O-]	none
COc1ccc2ccc(OC)c(/C=N/NC(=O)c3cc4ccccc4o3)c2c1	D3 antag -87 (no result: B2AR arrestin)
CCN(C(=O)C(=O)Nc1ccc2nc3n(c(=O)c2c1)CCCCC3)c1ccc(F)cc1	none (no result: B2AR arrestin, D3 antag, a7 integrin act)
CCCN1Cc2cccc(C(=O)N3CCN(c4cc(Cl)ccc4C)CC3)c2C1=O	D3 antag -51
